A selection: hits, their analogues and other compounds. The true share with any hit is near 2.4%.
D2 ag-1: activates the human D2 dopamine receptor; P14416; DiscoveRx PathHunter D2 beta-arrestin, luminescence, 90 min; 100% = 57 uM dopamine signal; activation, % (test concentration not listed); 360,000 compounds, 0.084% hits; in the data active means activation above about 40%; inconclusive means between about 15% and that limit
Target sequence (P14416 whole entry, looked up): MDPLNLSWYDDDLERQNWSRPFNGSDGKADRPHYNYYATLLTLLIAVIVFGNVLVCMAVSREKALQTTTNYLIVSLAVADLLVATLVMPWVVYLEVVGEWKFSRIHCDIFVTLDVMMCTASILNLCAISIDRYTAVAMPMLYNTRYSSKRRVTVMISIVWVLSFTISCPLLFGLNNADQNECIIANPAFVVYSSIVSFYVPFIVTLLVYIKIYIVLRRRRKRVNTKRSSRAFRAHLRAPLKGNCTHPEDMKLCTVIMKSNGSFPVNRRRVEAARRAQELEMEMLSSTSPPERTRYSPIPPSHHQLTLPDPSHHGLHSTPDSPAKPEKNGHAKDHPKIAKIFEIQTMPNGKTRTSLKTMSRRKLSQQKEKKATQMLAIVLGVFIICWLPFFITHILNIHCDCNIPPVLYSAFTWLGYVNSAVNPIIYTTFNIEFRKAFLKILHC
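Agonist mode: compounds alone added to overnight-plated D2 PathHunter cells for 90 min at 37 C, with 57 uM final dopamine (EC100) defining full response. Beta-arrestin recruitment detected by chemiluminescent reagent, read after 1 h at ambient temperature.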
D2 ag-2: D2 dopamine receptor (human) agonism; P14416; HEK293 T-REx D2 cells, calcium flux agonist mode; activation, % at 2 µM; 340,000 compounds, 0.53% hits; AID 485358;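 active means activation over 3 SD above normal in the single-dose calcium agonist read, cut at about 30% in these data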
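HEK293 Trex D2 cells, tetracycline-induced, o/n 30 C 5% CO2; no-wash Ca dye, RT 30–90 min; 10-cycle baseline, 23 nl cpd added, kinetic Ca read 180 s; agonist hits = positive Ca response.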
D2 PAM-1: positive allosteric modulators of human D2 dopamine receptor. potentiation, % (test concentration not listed). 360,000 compounds, 0.23% hits. DiscoveRx D2 beta-arrestin cells, luminescence, 90 min; 100% = 57 uM dopamine signal. P14416. AID 624464; in the data active means potentiation above about 50%; inconclusive means mostly about 30% to 49%
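PathHunter D2 cells, attached overnight at 37 deg C, received compound in DMSO plus dopamine at EC20 (50 nM final) for 90 min at 37 deg C. Beta-arrestin recruitment was read as luminescence after 1 h with detection reagent at ambient temperature.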
D2 antagonist: antagonizes the human D2 dopamine receptor. 340,000 compounds, 2% hits. inhibition, % at 10 µM. AID 485344. P14416. HEK293 TREx D2 cells, calcium flux, dopamine EC80; in the data active means inhibition above about 30%; inactive means below that, where a call was filed
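Read-out: kinetic calcium fluorescence (1 cycle/s) in inducible HEK293 T-REx D2 cells after an EC80 dopamine addition that followed 180 s compound preincubation. Loss of the dopamine response indicates antagonism.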
D2 PAM-2: positively modulates the human D2 dopamine receptor allosterically. HEK293 T-REx D2, calcium flux, EC20 dopamine potentiation. potentiation, % at 10 µM. 340,000 compounds, 0.34% hits. AID 485347;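 active means potentiation over 3 SD above the plate norm, cut at about 30% in these data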
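Tetracycline-induced Hek293 Trex D2 cells, force-coupled to calcium, loaded with no-wash calcium dye. Compound added with 180 s kinetic read for agonism, then EC20 dopamine and a further 180 s read for potentiation.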
Of the large screens only hits and unclear results are named; the others gave an inactive call.

CCOC(=O)C1=C(C)NC(C)=C(C(=O)OCC)C1/C=C/c1ccccc1	none
COc1ccc(Cl)cc1NC(=S)NCCc1ccc(S(N)(=O)=O)cc1	none
CC1CN(CCCCN2C(=O)c3ccccc3C2=O)CC(C)O1 (configuration not stated)	D2 antagonist 40
C/C(=N\O)c1c(O)cc(-c2ccccc2)n(-c2ccccc2)c1=O	D2 ag-2 31
COc1ccc(-c2nc(CNC(=O)NC3CCCCC3)c(C)o2)cc1	none (no result: D2 ag-1, D2 PAM-1, D2 antagonist)
CCCCOC(=O)C1=C(C)NC(=O)NC1c1cccc([N+](=O)[O-])c1 (configuration not stated)	none
CCC(C)(C)n1nnnc1C(c1ccccn1)N1CCCCC1 (configuration not stated)	D2 antagonist 52
COc1cc(NC(=O)c2cccnc2)c(Cl)cc1NC(=O)c1ccccc1	none
Cc1ccn2c(NC3CCCCC3)c(C(C)C)nc2c1	none
COc1ccccc1C(=O)NCCC(=O)NC(C)c1ccc(-n2ccnc2)cc1 (configuration not stated)	D2 antagonist 33
CCN(CC)CCOC(=O)c1ccc(NC(=O)CCCN2C(=O)/C(=C\c3cccs3)SC2=S)cc1	D2 antagonist 68
Cc1cc(O)c2c(c1)C(=O)[C@@]13Oc4c5c(c(O)c6c(O)cc(C)cc46)C(=O)C[C@H](O)[C@H]5[C@@H]1[C@@H](O)CC(=O)C3=C2O	D2 PAM-1 66.3 (no result: D2 ag-2, D2 antagonist, D2 PAM-2)
Cc1ccc(C)c(NC(=O)CN(C)C(=O)c2ccc3c(=O)n4c(nc3c2)CCC4)c1	D2 antagonist 33
Cc1cc(OCCN2CCN(S(=O)(=O)c3ccccc3F)CC2)ccc1C(C)C	D2 PAM-2 66
CC(C(=O)N1CCN(Cc2ccccc2)CC1)n1ncn2cccc2c1=O (configuration not stated)	D2 antagonist 49
C/C(CC(=O)N1CCN(C=O)CC1)=N\NC(=O)c1cc2ccccc2cc1O	D2 PAM-1 51.0
c1ccc(COc2cccc(CN3CCCCC3)c2)cc1	none (no result: D2 ag-2, D2 antagonist)
CCOc1ccccc1NC(=O)c1ccc2c(c1)C(=O)N(C(C)(C)C)C2=O	none
CCOC(=O)C1=C(CNCCc2ccc(Cl)cc2)NC(=O)NC1c1ccc2c(c1)OCO2 (configuration not stated)	D2 PAM-2 31
Cc1cccc(C(=O)OC(C)C(=O)NC(=O)NC2CCCCC2)c1O (configuration not stated)	none
CCN(CC(=O)Nc1c(F)cccc1F)C(=O)Cc1csc(-c2ccccc2)n1	D2 antagonist 35
CC(=O)NC1CC2CCC(C1)N2Cc1ccc(C)cc1 (configuration not stated)	D2 antagonist 50.9
CCOc1ccc(NC(=O)/C(C#N)=C/c2ccc(N3CCCC3)c(C)c2)cc1	D2 ag-2 32, D2 antagonist 38
CC(C)(C)OC(=O)N1CC=C2C(C#N)=C(N)C(C#N)(C#N)[C@H](c3cccnc3)[C@H]2C1	none
COc1ccc(-c2cc(C(F)(F)F)nc(N3CCN(C)CC3)n2)cc1	D2 antagonist 39.3
CCCN(CCC)CCCNC(=O)c1ccc2c(c1)N(CC)C(=O)c1ccccc1S2=O (configuration not stated)	D2 antagonist 107
O=C(NCC1CCCO1)c1cc(S(=O)(=O)N2CCOCC2)ccc1Cl (configuration not stated)	none
S=c1nc(-c2ccccc2)n(CCCN2CCOCC2)c2c1CCCC2	none
Cc1ccc(/C=C/c2nc3sc(C(=O)O)c(C)c3c(=O)[nH]2)cc1[N+](=O)[O-]	D2 ag-1 inconclusive, D2 antagonist 32.7
CC(=O)c1cccc(NS(=O)(=O)c2ccc(N/C=C/C(=O)c3ccc(F)cc3)cc2)c1	none (no result: D2 ag-2, D2 antagonist, D2 PAM-2)
CCn1nc(NC(=O)c2ccncc2)c2cc3cc(C)ccc3nc21	D2 PAM-2 34
CCOc1ccccc1Oc1c(C)oc2c(CN3CCN(C)CC3)c(O)ccc2c1=O	none
N/C(=N\OS(=O)(=O)c1ccc(Cl)cc1)c1ccncc1	D2 ag-1 inconclusive, D2 PAM-1 67
COc1ccc(C2=CC(=O)C[C@H](c3ccc(OC)cc3)C2)cc1	none (no result: D2 ag-2, D2 antagonist)
COc1cccc(/C=C/C(=O)Nc2ccc3nc4n(c(=O)c3c2)CCCC4)c1OC	D2 PAM-2 35
O=C(NCCCNCCCNC(=O)c1ccc(/C=N/O)nc1)c1ccc(/C=N/O)nc1	none
C=C1CC(C)OC(c2ccccc2OCC(O)CN2CCCCC2)C1 (configuration not stated)	D2 antagonist 65
CCOC(=O)C1CCCCN1C(=O)c1ccc2nc(Cc3ccc(OC)cc3)oc2c1 (configuration not stated)	D2 ag-1 inconclusive, D2 PAM-2 31
Cc1ccc(C(C)C)c(OCC(=O)N2CCOCC2)c1	none
Cc1cccc(NC(=S)NCCc2ccccc2)c1C	none
Cc1cc(C)nc(SCC(=O)N2CCC(C(N)=O)CC2)n1	D2 PAM-2 30
O=C1C(Cl)=C(NCCCN2CCOCC2)C(=O)c2ccccc21	none (no result: D2 ag-2, D2 antagonist, D2 PAM-2)
C/C(N)=C(/C#N)C(=O)COC(=O)c1cc(-c2ccc(Br)cc2)nc2ccccc12	D2 antagonist 47
O=C(Nc1ccccc1C(F)(F)F)c1cc(-c2cccc(O)c2)on1	none
CC12CCC(=O)N1c1ccccc1C(=O)N2c1ccccc1 (configuration not stated)	D2 PAM-2 34
CCSc1nnc2c(n1)OC(c1ccc(OC)cc1OC)N(C(C)=O)c1ccccc1-2 (configuration not stated)	none (no result: D2 ag-1, D2 PAM-1, D2 antagonist)
COC(=O)c1cc(NC(=O)CC2SCCNC2=O)cc(C(=O)OC)c1 (configuration not stated)	D2 antagonist 35
COc1ccc(NC(=O)N(C)C[C@H]2Oc3c(NC(=O)NC4CCCCC4)cccc3C(=O)N([C@H](C)CO)C[C@@H]2C)cc1	none (no result: D2 ag-2, D2 PAM-1, D2 antagonist, D2 PAM-2)
CCCN1CCN(C(=O)CCc2nnc3ccc(N4CCN(c5cccc(OC)c5)CC4)nn23)CC1	D2 antagonist 32
CCCN1CNC(=S)N(c2ccc(C(=O)OCC)cc2)C1	none
CCc1ccc(OCC(=O)N2c3ccccc3CCc3ccccc32)cc1	none
Cc1ccc(-c2nc3ncccc3o2)cc1NC(=O)Cc1ccc(Cl)cc1	D2 PAM-2 30.6
O=C(CN1N=C(c2ccccc2)CCC1=O)NCc1ccc(F)cc1Cl	none (no result: D2 ag-1, D2 PAM-1, D2 antagonist)
CC(C)NCCOCCOc1ccc(Cl)cc1Br	D2 antagonist 67
COC1CCCCC1NS(=O)(=O)c1ccc(Cl)cc1 (configuration not stated)	D2 antagonist 31
CCN(CC(=O)NCc1ccc(Cl)cc1)C(=O)COc1cccc(Cl)c1	D2 antagonist 33.1
CCN(CC)S(=O)(=O)c1cc(NC(=O)COC(=O)c2ccc(NC(=O)CC#N)cc2)ccc1C	none
CC(C)Sc1nnc(-c2ccc(S(=O)(=O)N3CCOCC3)cc2)n1C	D2 antagonist 34.9
O=C(CCN=C1NS(=O)(=O)c2ccccc21)Nc1ccc(Cl)cc1F	D2 antagonist 40

Screening results from PubChem BioAssay.
